We go through 27 molecules from PubChem BioAssay AID1490 (National Center for Advancing Translational Sciences (NCATS), 2009).

Screen size: about 310,000 compounds; about 11,000 (3.5%) were called active. Another 4% or so got no clear call; they are omitted. This excerpt belongs to a sample that is enriched for actives. Unmarked numbers belong to inactive results. The call rests on the fitted dose curve; in most records, active means well fitted inhibition curve with a large enough effect; inconclusive means small, poorly fitted or top-dose-only effect, or another doubt; inactive means no such curve, though single readings can be large or run the other way.
Potency means the concentration at half of the fitted maximal effect.

The assay has as its target 4'-phosphopantetheinyl transferase ffp (Bacillus subtilis) (UniProt Q9F4F7). As to the kind of experiment: qHTS Assay for Inhibitors of Bacillus subtilis Sfp phosphopantetheinyl transferase (PPTase).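 Further: the enzyme is Sfp with the accession as filed and its product quenches rhodamine fluorescence.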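 On largest response in the series, negative = inhibition: 0% = enzyme reaction without inhibitor and -100% = no enzyme wells.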 The conditions noted are these: Biochemical Sfp PPTase activity. A digest of the protocol: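 After 15 min at room temperature with compound, 15 nM Sfp received 5 uM rhodamine-CoA plus 12.5 uM BHQ-2-ybbR (50 mM Hepes pH 7.6, 10 mM MgCl2). Rate came from the fluorescence difference over 30 min, ex 525/em 598 nm.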
For orientation: qHTS replaces the single test concentration by a dilution series.
On to `CN1CCN(CCCCOc2cccc3ccccc23)CC1`, for which the largest response in the series, negative = inhibition was 4.87%.
Same read-out and setting: under `Cc1ccc(S(=O)(=O)N(CC(O)CN2C(=O)NC(C)(C)C2=O)c2cccc([N+](=O)[O-])c2)cc1` (configuration not stated) stands 5.58%.
In the case of `COc1ccc(-n2c(=S)[nH]c3sc4c(c3c2=O)CCc2ccccc2-4)cc1`, the Potency is 17.8 µM (active).
In the case of `COc1ccc(NC(=O)C2CCC(CNC(=O)[C@@H]3Cc4ccccc4CN3)CC2)cc1` (some centres not stated), the largest response in the series, negative = inhibition was 7.97%.
The same measure, in the same setting: under `O=C(Cc1ccc(Cl)cc1)NC(=S)Nc1ccccc1O` stands 12.4%.
Consider `CC(=O)N1CCN(CC(=O)Nc2ccc(C)c(F)c2)CC1`, for which the largest response in the series, negative = inhibition is -24.9%.
For `NC(=O)CC(NC(=O)Cc1ccc(Br)cc1)c1ccc(NC2CC3CCC2C3)c([N+](=O)[O-])c1` (configuration not stated), the largest response in the series, negative = inhibition was 15.4%.
On to `CCc1ccccc1N(CC(=O)NCC1CCCO1)C(=O)CCC(=O)Nc1nccs1` (configuration not stated), for which the largest response in the series, negative = inhibition is 11.3%.
Consider `S=C(NCc1ccco1)NCc1ccccc1Cl`, for which the largest response in the series, negative = inhibition is 8.59%.
As for `COC(=O)c1ccc(N2CCOCC2)c(NC(=O)c2ccc(Br)o2)c1`, the largest response in the series, negative = inhibition is 6.59%.
With `COc1ccc(C(=O)NNC(=O)c2cnccn2)cc1[N+](=O)[O-]`, the Potency is 44.7 µM (active).
`COc1ccc(N2CCN(Cc3cc(=O)oc4ccc5ccccc5c34)CC2)cc1`: the largest response in the series, negative = inhibition was 4.08%.
In the case of `Cc1ccc(C)c(N2CCN(C(=O)CCCn3c(=O)c4cccn4c4cccnc43)CC2)c1`, the largest response in the series, negative = inhibition is 14.7%.
As to `COc1cccc(CC(=O)N2CCc3nc(COc4ccccc4)c4c(c3C2)CO[C@@H](C)C4)c1`, the largest response in the series, negative = inhibition was -1.37%.
Take `COC(=O)c1cc(OCC(=O)NC2CCCc3ccccc32)cc(C(=O)OC)c1` (configuration not stated): the largest response in the series, negative = inhibition was -18.9%.
On to `Cc1ccc(NS(=O)(=O)c2ccc3c(c2)NC(=O)CO3)cc1`, for which the largest response in the series, negative = inhibition is 7.8%.
Turning to `CCc1cc(=O)oc2c(C)c(OCC(=O)NCCN3CCOCC3)ccc12`, the largest response in the series, negative = inhibition was 9.5%.
For `O=C(CSc1ccc(-c2ccco2)nn1)NCc1ccc2c(c1)OCO2`, the Potency is 50.1 µM (active).
As to `Cn1c(SCC(=O)N2CCCc3ccccc32)nc2ccccc2c1=O`, the largest response in the series, negative = inhibition was 0.535%.
With `COc1ccc(CS(=O)/C(Cl)=C(/Cl)C(=O)Nc2ccc(OC)nc2)cc1` (configuration not stated), the Potency was 14.1 µM (active).
Take `CCOC(=O)C(Sc1ncc(C#N)c(N)n1)C(C)C` (configuration not stated): the Potency was 56.2 µM (active).
Regarding `COc1cc(C(=S)NCc2ccccc2)cc(Br)c1O`, the Potency was 8.91 µM (active).
As for `COc1ccc(-n2ncc3c2CC(C)(C)CC3NC(=O)CCc2c(C)nn(C)c2C)cc1` (configuration not stated), the largest response in the series, negative = inhibition was 11.2%.
In the case of `COc1ccc(C(=O)NCc2nnc(SCC(=O)NC3=NCCS3)n2C)cc1`, the largest response in the series, negative = inhibition is -3.34%.
On the same count and under the same terms, under `Cc1ccc(CNC(=O)CCC(=O)N2CC(C)Sc3ccccc32)cc1` (configuration not stated) stands 23.4%.
For `O=C(Nc1ccc(Cl)cc1)c1cccc(OC(=S)N2CCOCC2)c1`, the largest response in the series, negative = inhibition is 5.61%.
With `C=CCOC(=O)C1=C(C)NC(C)=C(C(=O)OCC=C)C1c1cccs1`, the largest response in the series, negative = inhibition was 24.6%.
